The values below come from PubChem BioAssay AID463 (The Scripps Research Institute Molecular Screening Center, 2006).

The term inhibition denotes the drop in the measured response relative to a control, in per cent.

Out of some 56,000 compounds screened, about 710 (1.3%) were called active. Only a selection was taken, and actives are over-represented in it overall. Values without a mark were called inactive.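 The calls were made as follows: active = inhibition above the mean inhibition of all tested compounds plus 3 SD (cut at about 28% in these data); inactive = the rest.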

The experiment is described as follows: Jurkat cell viability reduction – Jurkat E6.1, 60K MLSMR library, cytotoxicity control, primary screen (AID 463). Particulars: Jurkat E6.1 viability, ATP luminescence, 48 h; at 4 µM; stronger effect = higher value.
`CC(C)NS(=O)(=O)c1ccc(NC(=O)c2cccnc2)cc1`: the inhibition was 0.7%. With `Cc1ccc(C2c3c(oc4ccc(C)cc4c3=O)C(=O)N2CCCN2CCOCC2)cc1` (stereo unspecified), the inhibition is 3.9%. As for `Cc1ccccc1Cn1c(=O)[nH]c2ccccc21`, the inhibition was 5.4%. In the case of `CCOC(=O)c1c(-c2ccc(C)cc2C)csc1NC(=O)CSc1nnnn1C`, the inhibition is 28.5% (active). For the compound `CCc1nnc(NC(=O)c2ccc(S(=O)(=O)NC3CCCCC3)cc2)s1`, the inhibition was 27.4%. Then `O=C(Nc1nc(-c2ccc3c(c2)OCO3)cs1)c1ccncc1`, with 44% (active); and `Cn1c(NC(=O)c2ccc3c(c2)OCO3)cc(=O)n(C)c1=O`, with -10.9%; and `CCOC(=O)c1[nH]c2c(c1C)C(=O)CC(c1ccc(N(C)C)cc1)C2` (stereo unspecified), with 1%. As to `O=C(c1cccc(S(=O)(=O)N2CCOCC2)c1)N1CCOCC1`, the inhibition was 0%.

Take `COC(=O)C(C)n1cnc2c(nnn2-c2cccc(Cl)c2)c1=O` (stereo unspecified): the inhibition was 6%. `COc1ccccc1-n1c(CNC(=O)c2ccccc2)nnc1SCC(=O)Nc1nnc(C)s1`: the inhibition is -6.1%. The value for `COc1ccc(-n2nnnc2SCC(=O)c2ccc(OC)c(OC)c2)cc1` was 7.1%; that for `CN(C)S(=O)(=O)c1cccc(C(=O)Nc2cccnc2)c1` was -3%; that for `O=S(=O)(NCC1CCCO1)c1ccc2ccccc2c1` (stereo unspecified) was -0.5%. As for `COc1ccc(Nc2oc(-c3ccccc3Cl)nc2C#N)cc1`, the inhibition was 85.4% (active).

In the case of `CCOC(=O)c1cnc(SCC(=O)NCc2ccco2)nc1N`, the inhibition is -0.1%. For `O=C(Nc1cccc(F)c1)c1ccc(S(=O)(=O)N2CCCC2)cc1`, the inhibition was 1.7%. Regarding `CCOC(=O)CCc1c(C)c2ccc(OCc3nn[nH]n3)c(C)c2oc1=O`, the inhibition was -2.2%. Then `O=S(=O)(Nc1ccc2nc(-c3ccco3)[nH]c2c1)c1ccccc1`, with 4.2%; and `CCOc1ccc(-c2nnc(-c3ccco3)o2)cc1`, with 8.6%. For `O=C(O)Cc1ccc(NC(=O)C2CCCCC2C(=O)O)cc1` (stereo unspecified), the inhibition was -4.1%. With `CN1CCN(c2ccc(NC(=O)COc3ccc(Cl)cc3Cl)cc2)CC1`, the inhibition is -0.1%. On to `CCOC(=O)c1c(NC(=O)c2ccc(Br)o2)sc2c1CCCC2`, for which the inhibition is 6.2%.

For the compound `CC(C)OCCCNc1ncnc2c1[nH]c1ccc(F)cc12`, the inhibition was 87.6% (active). For `Nc1nnc(SCCN2C(=O)c3ccccc3S2(=O)=O)s1`, the inhibition was -1%. Turning to `CC(=O)c1ccc(Oc2cc(C)nc(-n3nc(C)cc3C)n2)cc1`, the inhibition is 97.7% (active). Then `O=C(Oc1cccnc1)c1cc2ccccc2oc1=O`, with 4.5%; and `CCOc1ccccc1C(=O)NCCCn1ccnc1`, with 9.7%; and `O=C(Nc1ccccc1C(F)(F)F)c1cc(-c2ccc(O)cc2)on1`, with 16.9%.

Consider `CC1CCCCN1S(=O)(=O)c1ccc(C(=O)Nc2nnc(-c3cccs3)o2)cc1` (stereo unspecified), for which the inhibition was 101% (active). With `Cn1c(CN2CCOCC2)nc2cc(NC(=O)c3ccc(Cl)cc3)ccc21`, the inhibition is 86.9% (active). On to `Cc1ccc(OCC(=O)Nc2ccc(-c3nc4ncccc4o3)cc2)cc1`, for which the inhibition was -9.9%. For the compound `Nc1c(C(=O)NCc2ccccc2)nnn1Cc1cccc(Cl)c1`, the inhibition was 83.8% (active).

For `CC1CCCN(Cc2nc3c(c(=O)n(C)c(=O)n3C)n2Cc2cccc3ccccc23)C1` (stereo unspecified), the inhibition was -3.6%.

With `Cc1cc(C)n(-c2ccc(Cl)c(C(=O)O)n2)n1`, the inhibition is -4.6%. Consider `CCCCNC(=O)CSc1nccn1Cc1ccccc1`, for which the inhibition was -7.9%. On to `COc1ccccc1N1CCN(Cc2nnnn2CCc2ccccc2)CC1`, for which the inhibition is -5.1%. The value for `COc1ccc(C(=O)Nc2ccc(S(=O)(=O)Nc3onc(C)c3C)cc2)cc1OC` was -3.3%. In the case of `CCn1c(=N)c(S(=O)(=O)c2ccc(F)cc2)cc2c(=O)n3ccccc3nc21`, the inhibition was -7%. Regarding `COc1ccc(CCNS(=O)(=O)c2ccc(C(=O)NCc3ccco3)cc2)cc1OC`, the inhibition was 0.2%.

In the case of `O=C(Cn1cnc2c(cnn2-c2ccccc2)c1=O)NCc1ccccc1`, the inhibition is 35.9% (active). For the compound `COc1ccc(C2=NOC(C(=O)NCc3ccco3)C2)cc1OC` (stereo unspecified), the inhibition was 85.8% (active). `CC(C)Cc1cc(C(=O)NCCc2ccccc2)no1`: the inhibition was 6%. For the compound `CCCc1[nH]nc2c1C(c1ccc(Br)s1)C(C#N)=C(N)O2` (stereo unspecified), the inhibition was 29.4% (active). The value for `CCOc1ccc(Nc2oc(Cc3ccccc3)nc2C#N)cc1` was -0.9%. Turning to `O=C(O)CCSc1nnc(-c2ccccc2)n1-c1ccccc1`, the inhibition was -2.8%. In the case of `CCc1cc(=O)oc2cc(OCC(=O)N3CCCc4ccccc43)ccc12`, the inhibition was -8.4%. In the case of `CCOC(=O)C1=C(C)NC(C)=C(C(=O)OCC)C1C1=COCCO1`, the inhibition is -5.9%. Then `COC(=O)CSC1=C(C#N)C(c2ccccc2OC)C(C(=O)OC)C(=O)N1` (stereo unspecified), with 5.3%; and `O=C(COc1ccccc1Cl)Nn1cnnc1`, with 4.2%. Turning to `C=C(C)COc1ccc(-c2n[nH]c(C)c2-c2ccccc2)c(O)c1`, the inhibition was 22.9%. On to `COc1ccc(NS(=O)(=O)c2ccc(NC(C)=O)cc2)cc1OC`, for which the inhibition was 31.3% (active). Take `CCOC(=O)CSC1=C(C#N)C(c2ccco2)C(C(=O)OCc2ccccc2)=C(C)N1` (stereo unspecified): the inhibition is 7.5%. Then `CCOc1cc(N2CCOCC2)c(OCC)cc1NC(=O)COc1cccc2cccnc12`, with 37.5% (active); and `COc1ccc(N(Cc2cc3cc(OC)ccc3[nH]c2=O)S(C)(=O)=O)cc1`, with 8.7%. For the compound `COc1ccc(N2C(=O)CN=C2Nc2cccc(C)c2C)cc1OC`, the inhibition is -3%.

Regarding `COc1ccc(OC)c2c1sc(=NC(=O)CN1C(=O)CCC1=O)n2C`, the inhibition is 1.4%.

With `Cc1ccc(S(=O)(=O)NC(=O)N2CCCC(C)(C)C2)cc1`, the inhibition is -5.4%. The value for `Cc1oc(C)c(C(=O)NCCCC(=O)O)c1C(=O)NCCCC(=O)O` was -3.9%; that for `O=C(Nc1ccc2c(c1)OCCO2)c1ccncc1` was 3.8%.

`COc1ccc(OCC(=O)N2CCOCC2)cc1`: the inhibition is -4.3%. Consider `Cn1c(=O)cc(SCC(=O)N2CCCC2)c2cc(Cl)ccc21`, for which the inhibition is 3.9%. As to `Cc1ccc2nc(-c3ccc(SCC(=O)Nc4cc(C)on4)nc3)[nH]c2c1`, the inhibition was -5.8%. Then `Cc1nc(CNS(=O)(=O)c2ccc(Oc3ccccc3)cc2)cs1`, with 35.6% (active); and `CNC(=O)CSc1nnnn1-c1ccc(C)cc1C`, with -4.9%. The value for `COc1cc(NS(=O)(=O)c2ccc(NC(C)=O)cc2)cc(OC)c1` was 37.3% (active); that for `CC(=O)N1CCN(C(=O)c2cccc(S(=O)(=O)Nc3ccc(C)cc3)c2)CC1` was -0.6%. Turning to `CCOC(=O)C1=C(C)N=c2s/c(=C\C(=O)OC)c(=O)n2C1c1ccc(OC)cc1` (stereo unspecified), the inhibition was 6%. On to `c1cnn(-c2cc(N3CCOCC3)ncn2)c1`, for which the inhibition was -0.2%.

`Cc1cc(C(=O)OCC(=O)NCc2ccco2)c(C)n1-c1ccccc1`: the inhibition was 75.4% (active). Take `Cc1cnc(C(=O)OCC(=O)Nc2ccc(Cl)cc2Cl)cn1`: the inhibition is 7.4%. As to `CCC(=NC1CC(C)(C)NC(C)(C)C1)C1=C(O)CC(C)(C)CC1=O`, the inhibition was -4.2%. The value for `O=C(CC1N=C2c3ccccc3N=C(SCc3ccccc3Cl)N2C1=O)NCc1ccco1` (stereo unspecified) was 8%; that for `O=C(c1ccccc1)c1cccn1CC(=O)N1CCN(c2ccc(F)cc2)CC1` was -0.4%; that for `CCOCCCNC(=O)Cc1cc(=O)[nH]c(=O)[nH]1` was -4.5%. Regarding `CCc1nnc(NC(=O)CSc2nnc(-c3ccncc3)n2Cc2ccccc2)s1`, the inhibition was -9.3%.

As for `CCOc1c(OC)cc(C2C(C#N)=C(N)Oc3n[nH]c(-c4ccncc4)c32)cc1OC` (stereo unspecified), the inhibition was -1.9%. On to `C=CCn1cnc2scc(-c3ccccc3)c2c1=O`, for which the inhibition was -3%. With `CCCc1[nH]nc2c1C(C1CC=CCC1)C(C#N)=C(N)O2` (stereo unspecified), the inhibition was 5.6%.

In the case of `CCC(=O)Nc1ccc2c(c1)nc(CCN1CCN(C)CC1)n2C`, the inhibition was 7.5%. The value for `CCCc1[nH]nc2c1C(c1ccc(OC(=O)c3ccco3)cc1)C(C#N)=C(N)O2` (stereo unspecified) was 0.7%. Take `CN(C)c1ccnc2sc3c(=O)n(Cc4ccccc4)cnc3c12`: the inhibition is 14.6%. The value for `COC(=O)c1ccc(OC(=O)c2nn(C)cc2Cl)c(OC)c1` was 2.9%; that for `CCOC(=O)c1cnc(-n2nc(C)cc2C)nc1Nc1cccc(C(C)=O)c1` was 2.3%; that for `COc1cccc(OC)c1C(=O)Nc1nnc(C(C)C)s1` was 5.1%.

In the case of `Cc1nnc(N(Cc2ccco2)C(=O)c2ccno2)s1`, the inhibition is -0.7%. Consider `CN(C)CCCn1c(N)c(C#N)c2nc(C#N)c(C#N)nc21`, for which the inhibition is 1.9%. As for `CCOc1cccc(-c2nnc3sc(COc4ccc(OC)cc4)nn23)c1`, the inhibition was -3%. `COc1ccc(Br)cc1S(=O)(=O)N1CCN=C1C`: the inhibition was 2.5%.

Turning to `CCOc1cc(-c2noc(CCC(=O)N3CCOCC3)n2)ccc1OC`, the inhibition is -6.2%. With `O=C(CS(=O)(=O)c1cn(Cc2ccc(Cl)cc2)c2ccccc12)N1CCOCC1`, the inhibition is 5.9%.

With `Cc1nnc(NC(=O)CSc2nccn2-c2cccc(C)c2C)s1`, the inhibition is 71.5% (active). Consider `CCOc1cc(C(=O)N2CCc3cc(OC)c(OC)cc3C2)ccc1OC(F)F`, for which the inhibition is 98.3% (active). As to `C=C(C)COc1ccc(-c2n[nH]c(C)c2-c2ccccc2OC)c(O)c1`, the inhibition is 5.8%.

Regarding `CC(C)CNC(=O)c1cc(-c2ccc(Br)cc2)on1`, the inhibition is 1.8%. As to `Cc1cccc(-n2c(N)c(C(=O)N3CCN(C)CC3)sc2=S)c1`, the inhibition is 2.6%. With `COc1ccc(CCNC(=O)CCCCn2c(=O)[nH]c3ccccc3c2=O)cc1OC`, the inhibition was -5.9%. Then `COc1ccc(C(=O)Nc2ccc3c(c2)OCO3)cc1OC`, with 16.3%; and `CCN(c1ccccc1)S(=O)(=O)c1ccc(N)cc1`, with -3.3%; and `COc1ccc(C(c2nnnn2C2CCCCC2)N2CCN(c3ccccc3F)CC2)cc1` (stereo unspecified), with -5.7%. Take `CC1=NC2(CCCc3c2no[n+]3[O-])N(O)C1(C)C` (stereo unspecified): the inhibition was 12.1%. The value for `Cc1ccc(S(=O)(=O)NCc2csc(C)n2)c(C)c1` was -3.9%. As for `Cc1cccc(NC(=O)c2ccccc2NC(=O)C(C)(C)C)n1`, the inhibition is 2.6%. Then `CCOc1ccc(Cn2nnc(C(=O)Nc3ccc(OC)cc3OC)c2N)cc1`, with -5.8%; and `CCOc1cc(NC(=O)c2ccco2)c(OCC)cc1NC(=O)COc1ccccc1`, with 0.4%.

Take `O=C(Nc1cc(N2CCOCC2)ncn1)NC1(C(F)(F)F)Oc2ccc(Cl)cc2O1` (stereo unspecified): the inhibition was 72.6% (active). As for `O=C(c1cccc(C(=O)N2CCN(c3ccc(F)cc3)CC2)c1)N1CCN(c2ccc(F)cc2)CC1`, the inhibition is 37.4% (active). Then `COc1ccccc1NC(=O)CN1CCN(S(=O)(=O)c2ccc(Br)cc2)CC1`, with -0.3%.

On to `CCOC(=O)N1CCN(C(=O)C2CC(c3ccc(F)cc3)=NO2)CC1` (stereo unspecified), for which the inhibition was -1.7%.

Regarding `CC1(C)CC(=O)C(C=NCCC2=CCCCC2)=C(O)C1`, the inhibition was 2%. For the compound `COc1ccc(N2C(=O)C3CCCN3C2c2cccs2)cc1` (stereo unspecified), the inhibition was -7.9%. For the compound `CCCCC(=O)Nc1ccc(C(=O)NCCCn2ccnc2)cc1`, the inhibition was 57% (active). Regarding `O=S(=O)(c1cccc(S(=O)(=O)N2CCC(n3nnc4ccccc43)CC2)c1)N1CCCCC1`, the inhibition was 0.6%. Take `COc1ccc(OC)c(N=Cc2c(O)[nH]c3ccccc23)c1`: the inhibition is -1%.

With `Cc1nn(CC(=O)Nc2ccc3c(c2)nc(CN2CCCCC2)n3C)c(=O)c2ccccc12`, the inhibition is 1.4%. As for `O=C(Nc1nc(-c2ccncc2)cs1)C1COc2ccccc2O1` (stereo unspecified), the inhibition was 7.3%.
